# Source: PubChem BioAssay AID602244 (Sanford-Burnham Center for Chemical Genomics, 2012)
# Screen size: about 360,000 compounds; about 1,300 (0.36%) were called active. No stated cut-off is given here; in the data, active means inhibition above about 34% (passing the limit was not always enough); inactive means the rest. What follows is part of a selection rich in actives, with near analogues and random picks from the rest.
# Molecular target: C-X-C chemokine receptor type 6 (Homo sapiens) (UniProt O00574)
# Sequence (O00574 whole entry, looked up): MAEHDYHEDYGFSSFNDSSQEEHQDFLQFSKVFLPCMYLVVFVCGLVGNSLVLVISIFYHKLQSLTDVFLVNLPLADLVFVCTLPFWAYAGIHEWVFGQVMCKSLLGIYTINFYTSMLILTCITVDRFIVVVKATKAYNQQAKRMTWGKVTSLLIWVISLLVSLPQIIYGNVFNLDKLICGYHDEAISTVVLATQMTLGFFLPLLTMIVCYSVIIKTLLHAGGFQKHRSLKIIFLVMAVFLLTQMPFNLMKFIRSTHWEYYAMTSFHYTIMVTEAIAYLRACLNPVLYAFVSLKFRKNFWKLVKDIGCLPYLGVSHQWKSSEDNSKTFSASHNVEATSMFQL
# Assay: CXCR6 receptor inhibitors, primary screen, cell-based, beta-arrestin, luminescence, CHO-K1 PathHunter, 1536-well (AID 602244);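 further: antagonist mode with CXCL16 agonist at 10 nM final; 0% = 10 nM CXCL16 with DMSO and 100% = unstimulated wells without agonist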
# Conditions: at 20 µM, stronger effect = higher value
row,SMILES,inhibition
1,CCn1cc(C(=O)N2CC=C(c3ccccc3)CC2)c(=O)c2ccc(C)nc21,-18.1% (inactive)
2,COc1cccc(NC(=O)Cn2c3ccc(F)cc3c3nc4n(c(=O)c32)CCS4)c1,4.8% (inactive)
3,CC(=O)Nc1ccc(S(=O)(=O)NCC2CCC(C(=O)NCCc3ccccc3)CC2)cc1 (centres undefined),6.1% (inactive)
4,CCOC(=O)C1CCN(C(=O)c2oc3ccc(S(=O)(=O)N4CCCCCC4)cc3c2C)CC1,-3.5% (inactive)
5,O=C(CSc1nc2cc3c(cc2c(=O)n1CCC1=CCCCC1)OCO3)NCc1ccco1,6.1% (inactive)
6,O=C(CNC(=O)c1cccnc1)N/N=C/c1cc(Br)c(O)c(Br)c1,1.1% (inactive)
7,CC(C)(C)C1CCC(=NNC(=O)c2ccc(Br)o2)CC1 (centres undefined),-5% (inactive)
8,CC(C)N1C(=O)C2C(C(=O)NC3CCCCC3)C3C=CC2(O3)C1C(=O)NC1CCCC1 (centres undefined),-4.9% (inactive)
9,CS(=O)(=O)c1ccc(Cl)c(NC(=O)COC(=O)c2cccc(S(=O)(=O)N3CCCC3)c2)c1,8.6% (inactive)
10,CCC(=O)Nc1c(S(=O)(=O)c2ccccc2)c2nc3ccccc3nc2n1Cc1ccccc1,-4.6% (inactive)
11,CC(=O)/C(=N\Nc1ccc(Cl)cc1Cl)Sc1cccc2cccnc12,46.4% (active)
12,COc1cc(C(C)=O)ccc1OC(=O)CN1C(=O)c2ccccc2C1=O,1.2% (inactive)
13,O=C(Nc1ccccc1)c1nnsc1S(=O)(=O)c1ccc(Cl)cc1,96.4% (active)
14,CCCCc1ccc(S(=O)(=O)NC(=O)C2(C)CCN2C(=O)c2ccccc2)cc1 (centres undefined),7.2% (inactive)
15,Cc1cc(/C=C2/SC(=O)N(CC(=O)OC(C)C)C2=O)c(C)n1C,1.9% (inactive)
16,Cc1ccc(N=Cc2c(O)n(-c3nccs3)c(=O)c3ccccc23)c(C)c1,4.8% (inactive)
17,O=C(Cc1ccccc1)N1CCN(S(=O)(=O)c2ccc([N+](=O)[O-])cc2)CC1,-15.5% (inactive)
18,CN(C)S(=O)(=O)c1ccc(Cl)c(NC(=O)COC(=O)CC(NC(N)=O)c2ccc(Cl)cc2)c1 (centres undefined),-0.2% (inactive)
19,CC1Cn2c(nnc2-c2cccs2)S1 (centres undefined),-1.1% (inactive)
20,CC(=O)Nc1cc(-c2ccc(N3CCN(C)CC3)cc2)cn2c(-c3ccc(F)cc3)cnc12,89.5% (active)

row,SMILES,inhibition
1,C/C(=N\NS(=O)(=O)c1ccc(Cl)cc1)c1ccc(NC(=O)c2ccco2)cc1,0.1% (inactive)
2,COC(=O)c1cc(OC)c(OC)cc1NC(=O)C1CCCO1 (centres undefined),0.8% (inactive)
3,OCCC1CN(Cc2cccc(OC3CCCC3)c2)CCN1Cc1ccsc1 (centres undefined),4.2% (inactive)
4,CCCCOc1ccc(C(=O)NCC(=O)OCC(=O)c2c(N)n(C)c(=O)n(C)c2=O)cc1,2.3% (inactive)
5,Cc1c(C(=O)NCCN(C)C)oc2ccc(S(=O)(=O)N3CCCC3)cc12,65.9% (active)
6,COc1cccc(CNC(=O)C2CCN(S(=O)(=O)c3cccc4cccnc34)CC2)c1,-1.1% (inactive)
7,O=C(NCc1ccccc1)C1c2ccccc2OCC(=O)N1CCCN1CCOCC1 (centres undefined),3.7% (inactive)
8,CCC(=O)OCCNc1nc(-c2ccccc2)nc2ccccc12,40.8% (active)
9,COc1cccc(CC(=NO)c2cccc(OC)c2)c1,7.2% (inactive)
10,O=S(=O)(NCc1ccccc1Br)c1ccccc1Br,4.3% (inactive)
11,Cc1ccc(OCCCCc2c(C)n[nH]c2C)cc1,-0.7% (inactive)
12,Cc1cc(C)c(C)c(S(=O)(=O)N[C@@H](C)C(=O)OC(C)C(=O)NC(N)=O)c1C (some centres undefined),7% (inactive)
13,CCCNC(=O)c1cnc(-c2ccccc2)nc1-c1ccccc1,12% (inactive)
14,O=C(CSc1cccc2cccnc12)N/N=C/c1cccnc1,48.3% (active)
15,Cc1ccc(-n2[nH]c(C)c(/C=N/N3C(=O)c4cccc5cccc(c45)C3=O)c2=O)cc1,48.5% (active)
16,O=C(NCCCc1ccccc1)c1cc(COc2c(F)cccc2F)on1,7.9% (inactive)
17,CC1CCN(CCCNC(=O)CN2C(=O)CSc3ccc(S(=O)(=O)N4CCCCC4)cc32)CC1,2% (inactive)
18,NC(=O)c1ccc(N2CCCC2)nc1,1% (inactive)
19,COc1cccc(CN(C)CC2CCCN(CCc3ccc(Cl)cc3)C2)c1OC (centres undefined),3.7% (inactive)
20,OCC1OC(n2cnc3c(N4CCCC4)ncnc32)C(O)C1O (centres undefined),-4.2% (inactive)

row,SMILES,inhibition
1,Cc1ccc(-c2nn(-c3ccc(F)cc3)cc2C(=O)NCC(c2cccs2)N2CCOCC2)cc1 (centres undefined),15.5% (inactive)
2,CC(C)N=C1CCCC1C(=S)SSC(=S)C1CCCC1=NC(C)C (centres undefined),78.9% (active)
3,CC(=O)Oc1ccc(Cn2c(C)c(C(=O)NCc3ccc(C#N)cc3)sc2=O)cc1,3.1% (inactive)
4,Nc1ccccc1SC(C[N+](=O)[O-])c1ccccc1 (centres undefined),43.8% (active)
5,O=C(OC1CCCCC1=O)c1cccc(S(=O)(=O)NCc2ccccc2)c1 (centres undefined),7.3% (inactive)
6,Nc1nc2c(ncn2[C@@H]2O[C@H](CNCc3ccc(OCCCN4CCOCC4)cc3)[C@@H](O)[C@H]2O)c(=O)[nH]1,-4.2% (inactive)
7,CC1CCN(S(=O)(=O)c2ccc3c(ccn3CC(=O)O)c2)CC1,7.6% (inactive)
8,O=C(NN1CCOCC1)c1cccc(F)c1,0.7% (inactive)
9,CN(O)C(=S)c1ccccc1,73.3% (active)
10,COc1ccc(CNC(=O)[C@@H]2CC=C[C@@H]3CCN(C4CC4)C(=O)[C@@H]32)cc1,-0.1% (inactive)
11,CCN(CC)C(=O)CC1(c2ccccc2OC)CCOC(C(C)C)C1 (centres undefined),6.3% (inactive)
12,CCCC1CCC(=NNC(=S)NCCc2ccccc2)CC1 (centres undefined),40% (active)
13,S=c1[nH]ccn1-c1ccc(Cl)cc1,-3.9% (inactive)
14,CCCNC(=O)C1(C)CCCN(C(=O)c2oc3ccccc3c2C)C1 (centres undefined),6.5% (inactive)
15,Cc1ccc([C@H]2N[C@]3(CCCN(Cc4ccccc4)C3=O)[C@H]3C(=O)N(Cc4ccccc4)C(=O)[C@@H]23)cc1,3.3% (inactive)
16,CC(NC(=O)Cn1cc(C(F)(F)F)cc(Cl)c1=O)c1ccccc1 (centres undefined),-4.9% (inactive)
17,Cc1cccc(NC(=O)c2nc(S(=O)(=O)Cc3ccccc3)ncc2Cl)c1,64.6% (active)
18,Cc1noc(C)c1CSCC(=O)N(CCC(C)C)c1c(N)n(Cc2ccccc2)c(=O)[nH]c1=O,2.5% (inactive)
19,CC(=O)Nc1cc(-c2ccc(N3CCN(C)CC3)cc2)cn2c(-c3cccc(C(=O)N(C)C)c3)cnc12,-6.6% (inactive)
